We go through one molecule from ChEMBL document CHEMBL2218924, “A broad activity screen in support of a chemogenomic map for kinase signalling research and drug discovery” (Biochem J, 2013).

The target in assay [1] is T1, Ephrin type-A receptor 3 (Homo sapiens) (UniProt P29320).
T1 sequence (whole entry): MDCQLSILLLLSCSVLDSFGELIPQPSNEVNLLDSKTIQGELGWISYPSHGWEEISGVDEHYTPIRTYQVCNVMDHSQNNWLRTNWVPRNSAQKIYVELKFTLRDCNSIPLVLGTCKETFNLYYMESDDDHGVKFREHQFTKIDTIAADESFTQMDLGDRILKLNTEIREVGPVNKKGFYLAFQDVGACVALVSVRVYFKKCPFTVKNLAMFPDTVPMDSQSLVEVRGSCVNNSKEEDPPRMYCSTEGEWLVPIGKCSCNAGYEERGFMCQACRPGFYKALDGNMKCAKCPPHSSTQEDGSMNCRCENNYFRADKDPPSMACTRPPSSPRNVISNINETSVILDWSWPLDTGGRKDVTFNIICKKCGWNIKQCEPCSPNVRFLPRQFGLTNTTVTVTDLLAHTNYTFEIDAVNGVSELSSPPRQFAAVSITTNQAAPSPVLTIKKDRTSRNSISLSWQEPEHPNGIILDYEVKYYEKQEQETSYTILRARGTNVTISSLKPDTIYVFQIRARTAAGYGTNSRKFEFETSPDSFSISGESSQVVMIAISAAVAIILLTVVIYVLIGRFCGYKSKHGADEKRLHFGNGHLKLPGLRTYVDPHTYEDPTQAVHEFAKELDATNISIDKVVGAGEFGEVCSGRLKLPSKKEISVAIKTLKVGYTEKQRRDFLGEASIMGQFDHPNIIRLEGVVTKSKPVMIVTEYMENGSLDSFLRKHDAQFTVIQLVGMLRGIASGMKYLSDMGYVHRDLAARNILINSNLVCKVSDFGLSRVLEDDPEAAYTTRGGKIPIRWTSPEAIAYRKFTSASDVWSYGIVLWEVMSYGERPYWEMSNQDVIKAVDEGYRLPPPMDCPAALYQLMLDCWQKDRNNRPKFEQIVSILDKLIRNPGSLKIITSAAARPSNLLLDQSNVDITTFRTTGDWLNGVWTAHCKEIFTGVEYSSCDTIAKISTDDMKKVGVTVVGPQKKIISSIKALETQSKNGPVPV
Conditions: at 10 µM.

For assay [2], the target named is Ephrin type-A receptor 4 (Homo sapiens) (UniProt P54764). To be noted: at 1 µM.
Ephrin type-A receptor 4 (Homo sapiens), sequence (P54764 whole entry): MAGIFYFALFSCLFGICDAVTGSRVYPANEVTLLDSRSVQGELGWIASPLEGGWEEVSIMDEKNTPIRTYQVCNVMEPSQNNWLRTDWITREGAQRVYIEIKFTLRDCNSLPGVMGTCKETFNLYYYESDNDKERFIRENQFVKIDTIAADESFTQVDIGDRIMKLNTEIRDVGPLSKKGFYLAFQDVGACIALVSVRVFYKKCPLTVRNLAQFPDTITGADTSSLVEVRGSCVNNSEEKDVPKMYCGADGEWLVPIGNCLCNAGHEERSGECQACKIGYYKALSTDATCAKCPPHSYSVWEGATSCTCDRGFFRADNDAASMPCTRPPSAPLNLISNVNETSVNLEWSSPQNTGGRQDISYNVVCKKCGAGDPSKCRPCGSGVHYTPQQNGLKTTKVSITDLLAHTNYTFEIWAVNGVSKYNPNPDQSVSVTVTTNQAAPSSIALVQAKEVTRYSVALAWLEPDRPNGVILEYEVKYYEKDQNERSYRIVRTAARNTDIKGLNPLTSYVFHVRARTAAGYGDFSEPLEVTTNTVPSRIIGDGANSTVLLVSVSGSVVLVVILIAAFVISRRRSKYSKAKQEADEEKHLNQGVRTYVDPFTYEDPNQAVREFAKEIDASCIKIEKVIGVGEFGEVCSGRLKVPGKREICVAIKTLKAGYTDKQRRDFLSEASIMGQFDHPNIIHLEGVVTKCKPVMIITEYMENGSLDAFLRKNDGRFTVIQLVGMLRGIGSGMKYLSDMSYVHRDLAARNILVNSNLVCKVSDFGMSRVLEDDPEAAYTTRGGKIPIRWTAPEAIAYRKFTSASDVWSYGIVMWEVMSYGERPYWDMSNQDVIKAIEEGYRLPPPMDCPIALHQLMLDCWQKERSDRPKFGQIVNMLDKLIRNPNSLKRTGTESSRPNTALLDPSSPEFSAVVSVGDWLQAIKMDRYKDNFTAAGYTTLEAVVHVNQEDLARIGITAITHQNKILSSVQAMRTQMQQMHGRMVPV
Assay [3] shares this target. Conditions: at 10 µM.
Assay [4] addresses Ephrin type-A receptor 5 (Homo sapiens) (UniProt P54756). To be noted: at 1 µM.
For assay [5] the target is unchanged. To be noted: at 10 µM.
The target in assay [6] is Ephrin type-A receptor 7 (Homo sapiens) (UniProt Q15375). Conditions: at 1 µM.
Ephrin type-A receptor 7 (Homo sapiens), sequence (Q15375 28-998 limits assumed): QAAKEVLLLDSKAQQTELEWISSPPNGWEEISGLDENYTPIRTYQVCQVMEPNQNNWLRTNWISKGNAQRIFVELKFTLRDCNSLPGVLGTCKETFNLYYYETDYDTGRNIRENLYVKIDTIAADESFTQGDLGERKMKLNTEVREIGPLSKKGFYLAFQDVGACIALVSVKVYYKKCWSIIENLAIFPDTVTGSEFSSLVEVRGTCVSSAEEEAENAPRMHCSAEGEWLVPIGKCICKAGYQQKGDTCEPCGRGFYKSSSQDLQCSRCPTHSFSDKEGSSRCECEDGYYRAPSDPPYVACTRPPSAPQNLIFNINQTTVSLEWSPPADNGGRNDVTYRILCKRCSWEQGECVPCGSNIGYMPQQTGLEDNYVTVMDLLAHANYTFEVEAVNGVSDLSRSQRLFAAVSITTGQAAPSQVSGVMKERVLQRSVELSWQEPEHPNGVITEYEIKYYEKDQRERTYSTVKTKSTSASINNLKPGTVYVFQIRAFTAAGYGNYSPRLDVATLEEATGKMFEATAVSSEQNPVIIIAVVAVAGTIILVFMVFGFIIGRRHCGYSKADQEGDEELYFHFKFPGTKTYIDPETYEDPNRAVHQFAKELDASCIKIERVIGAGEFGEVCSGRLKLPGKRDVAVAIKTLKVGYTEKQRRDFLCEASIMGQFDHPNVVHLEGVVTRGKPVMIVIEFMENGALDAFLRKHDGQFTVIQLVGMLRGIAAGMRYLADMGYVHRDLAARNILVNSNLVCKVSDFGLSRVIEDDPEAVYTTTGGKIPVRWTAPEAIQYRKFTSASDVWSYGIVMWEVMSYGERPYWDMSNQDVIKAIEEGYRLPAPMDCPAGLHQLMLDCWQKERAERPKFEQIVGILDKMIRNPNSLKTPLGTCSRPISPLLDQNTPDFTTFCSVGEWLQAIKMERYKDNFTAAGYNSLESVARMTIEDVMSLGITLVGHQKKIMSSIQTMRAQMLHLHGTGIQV
Assay [7] has the same target. To be noted: at 10 µM.
For assay [8], the target named is T2, Ephrin type-A receptor 8 (Homo sapiens) (UniProt P29322).
T2 sequence (whole entry): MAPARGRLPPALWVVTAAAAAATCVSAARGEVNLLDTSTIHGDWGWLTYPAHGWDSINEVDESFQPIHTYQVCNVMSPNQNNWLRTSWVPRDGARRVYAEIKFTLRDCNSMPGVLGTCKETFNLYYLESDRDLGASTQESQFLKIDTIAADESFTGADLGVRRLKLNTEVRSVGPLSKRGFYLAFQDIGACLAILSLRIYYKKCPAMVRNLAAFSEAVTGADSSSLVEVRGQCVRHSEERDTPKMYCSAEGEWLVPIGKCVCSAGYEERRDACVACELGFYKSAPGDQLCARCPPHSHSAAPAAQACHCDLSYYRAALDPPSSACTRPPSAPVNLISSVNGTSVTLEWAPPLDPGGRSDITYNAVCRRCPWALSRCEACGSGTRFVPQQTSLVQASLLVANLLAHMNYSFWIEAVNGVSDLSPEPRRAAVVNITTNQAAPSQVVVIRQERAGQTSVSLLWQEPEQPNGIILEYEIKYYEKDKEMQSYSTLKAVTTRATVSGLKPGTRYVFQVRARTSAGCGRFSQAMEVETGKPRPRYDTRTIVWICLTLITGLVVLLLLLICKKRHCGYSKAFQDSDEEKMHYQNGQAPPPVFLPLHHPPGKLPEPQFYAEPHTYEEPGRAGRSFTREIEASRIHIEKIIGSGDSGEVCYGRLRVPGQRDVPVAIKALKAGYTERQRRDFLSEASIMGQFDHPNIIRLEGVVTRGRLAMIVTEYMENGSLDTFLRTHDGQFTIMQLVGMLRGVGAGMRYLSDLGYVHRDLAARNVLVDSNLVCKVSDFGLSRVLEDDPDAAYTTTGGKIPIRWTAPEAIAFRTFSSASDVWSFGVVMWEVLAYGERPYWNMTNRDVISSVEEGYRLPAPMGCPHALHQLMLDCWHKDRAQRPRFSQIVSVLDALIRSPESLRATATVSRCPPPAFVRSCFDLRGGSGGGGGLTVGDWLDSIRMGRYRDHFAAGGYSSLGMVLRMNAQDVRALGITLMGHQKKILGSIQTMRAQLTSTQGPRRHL
Conditions: at 1 µM.

Assay [9] deals with T2, Ephrin type-A receptor 8 (Homo sapiens). To be noted: at 10 µM.
Assay [10] concerns the target T3, Ephrin type-B receptor 1 (Homo sapiens) (UniProt P54762).
T3 sequence (whole entry): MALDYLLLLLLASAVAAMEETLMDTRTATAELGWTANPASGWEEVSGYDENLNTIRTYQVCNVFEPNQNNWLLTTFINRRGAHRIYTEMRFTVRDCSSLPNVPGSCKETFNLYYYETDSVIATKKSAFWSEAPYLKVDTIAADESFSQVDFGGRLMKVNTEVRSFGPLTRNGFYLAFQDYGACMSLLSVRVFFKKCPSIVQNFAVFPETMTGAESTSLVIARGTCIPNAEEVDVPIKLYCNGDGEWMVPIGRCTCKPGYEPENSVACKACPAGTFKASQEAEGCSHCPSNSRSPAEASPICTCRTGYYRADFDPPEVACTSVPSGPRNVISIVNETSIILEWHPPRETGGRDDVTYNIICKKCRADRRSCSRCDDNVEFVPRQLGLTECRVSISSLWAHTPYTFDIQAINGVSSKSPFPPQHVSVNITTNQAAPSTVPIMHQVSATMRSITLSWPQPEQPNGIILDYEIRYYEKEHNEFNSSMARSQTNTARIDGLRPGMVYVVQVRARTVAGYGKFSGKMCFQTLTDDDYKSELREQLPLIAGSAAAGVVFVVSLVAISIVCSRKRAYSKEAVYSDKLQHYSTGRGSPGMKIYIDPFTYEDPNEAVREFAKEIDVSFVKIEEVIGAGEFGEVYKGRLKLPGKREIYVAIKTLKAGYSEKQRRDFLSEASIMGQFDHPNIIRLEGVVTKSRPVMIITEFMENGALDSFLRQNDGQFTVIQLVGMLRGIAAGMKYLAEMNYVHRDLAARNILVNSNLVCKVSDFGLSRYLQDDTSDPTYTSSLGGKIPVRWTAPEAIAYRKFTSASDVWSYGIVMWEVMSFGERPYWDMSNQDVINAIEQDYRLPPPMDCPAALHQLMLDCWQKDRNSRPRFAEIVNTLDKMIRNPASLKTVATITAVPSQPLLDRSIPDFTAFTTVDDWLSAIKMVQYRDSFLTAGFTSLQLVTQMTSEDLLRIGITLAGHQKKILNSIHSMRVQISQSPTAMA
To be noted: at 1 µM.

In general, residual activity refers to the signal under treatment as a percentage of the control signal.

Ephrin type-A receptor 5 (Homo sapiens), sequence (P54756 whole entry): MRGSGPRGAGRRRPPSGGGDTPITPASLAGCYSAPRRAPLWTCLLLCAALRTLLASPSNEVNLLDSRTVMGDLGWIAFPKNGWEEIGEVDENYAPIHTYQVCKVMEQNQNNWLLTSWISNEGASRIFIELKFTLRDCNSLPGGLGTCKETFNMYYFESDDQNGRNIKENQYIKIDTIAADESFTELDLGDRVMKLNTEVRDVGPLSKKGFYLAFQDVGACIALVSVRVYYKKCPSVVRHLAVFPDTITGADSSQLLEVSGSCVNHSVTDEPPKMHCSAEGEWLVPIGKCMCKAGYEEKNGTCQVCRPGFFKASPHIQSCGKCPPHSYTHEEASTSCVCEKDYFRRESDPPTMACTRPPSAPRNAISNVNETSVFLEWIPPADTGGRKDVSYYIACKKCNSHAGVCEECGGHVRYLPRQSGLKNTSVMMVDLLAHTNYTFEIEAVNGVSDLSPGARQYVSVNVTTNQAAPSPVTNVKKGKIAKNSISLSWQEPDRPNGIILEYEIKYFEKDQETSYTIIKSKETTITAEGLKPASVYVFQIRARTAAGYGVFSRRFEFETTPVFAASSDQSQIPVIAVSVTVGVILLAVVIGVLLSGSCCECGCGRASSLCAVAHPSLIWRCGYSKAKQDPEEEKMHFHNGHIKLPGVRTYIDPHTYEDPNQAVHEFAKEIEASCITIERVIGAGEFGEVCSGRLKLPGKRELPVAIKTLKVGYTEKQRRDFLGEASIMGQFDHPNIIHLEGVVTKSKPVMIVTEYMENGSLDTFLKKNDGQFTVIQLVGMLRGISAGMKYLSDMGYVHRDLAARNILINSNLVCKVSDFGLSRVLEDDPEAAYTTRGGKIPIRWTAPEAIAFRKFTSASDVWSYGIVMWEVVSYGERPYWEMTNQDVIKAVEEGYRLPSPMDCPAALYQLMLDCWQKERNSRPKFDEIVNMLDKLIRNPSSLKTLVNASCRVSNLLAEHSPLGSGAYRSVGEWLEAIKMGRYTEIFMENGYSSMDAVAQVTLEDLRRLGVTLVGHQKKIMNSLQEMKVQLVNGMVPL

As to `Cc1ccc(NC2=CC(=O)c3sc(C)nc3C2=O)cc1`, the residual activity in assay [1] was 97%; in assay [2], 101%; in assay [3], 112%; in assay [4] it was 110%; in assay [5], 100%; in [6], 90%. The residual activity in assay [7] was 83%; in [8], 89%; in assay [9], 96%; in assay [10], 81%.
